Data as given in PubChem BioAssay (NCI).
About 83,000 compounds went through this panel and 20% of them were active in at least one assay; those are over-represented in the sample as a whole.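 How to read the values: 0–100, growth inhibition (40 = 60% inhibited); 0, no net growth; -100 to 0, cell death (-40 = 40% of starting cells died; -100 = all dead).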 Values without a mark were called inactive. Active and inactive are the calls of the source. How the source made its calls: active means growth percent below 10; inactive means the rest.

Test system: CCRF-CEM leukemia
Assay: NCI-60 one-dose screen, 48 h (100 = growth as untreated, 0 = no growth, -100 = all killed)
Conditions: 10 µM unless noted

Row | SMILES | growth
1 | CCOP(=O)(OCC)c1nc(-c2ccccc2)oc1NCc1cccnc1 | 108%
2 | CCOC(=O)c1cn2ncnc(Oc3ccc(NC(=O)NC4CCCCC4)c(Cl)c3)c2c1C | 69.8%
3 | COC(=O)c1cc(-c2ccccc2)[nH]c1N/N=C/c1c(Cl)cccc1Cl | -8.44% (active)
4 | COc1ccc(-c2nnc(-c3ccc4c(c3)nc(-c3ccncc3)n4C3CCCCC3)o2)cc1 | 55.5%
5 | CC(C)(C)c1cc(-c2nc3ccc(N4CCN(S(C)(=O)=O)CC4)cc3[nH]2)cc(C(C)(C)C)c1O | 84.5%
6 | CCCCN1C(=O)/C(=c2\sc3n(c2=O)C2C(NN=3)N(CC)C(=O)N2CC)c2ccccc21 (stereo unspecified) | 7.34% (active)
7 | N#Cc1nn(-c2cc(=O)[nH]c3ccc(Cl)cc23)c(N)c1C#N | -15.8% (active)
8 | Cc1ccc(-n2c(=S)[nH]c3sc4c(c3c2=O)CCC(=O)C4)cc1 | 20.8%

Test system: MOLT-4 leukemia
Assay: as above
Conditions: 10 µM unless noted

Row | SMILES | growth
9 | O=Cc1ccc([N+](=O)[O-])s1 | 88.3%
10 | CC(C)(C)n1cc(-c2ccnc(NCCCNS(=O)(=O)c3ccc(F)cc3)c2)c(-c2cccc(F)c2)n1 | 41.7%
11 | O=C1C(Cl)=C(Nc2ccc(O)cc2)C(=O)N1Cc1ccc(Cl)cc1 | 16.9%
12 | COc1cc(CNC(=O)CCCC/C=C/C(C)C)ccc1OCc1nnc(Nc2ccc([N+](=O)[O-])cc2)o1 | 84.2%
13 | O=C(N/N=C/c1ccc(F)cc1)c1ccc(C(F)(F)F)nc1Nc1cccc(C(F)(F)F)c1 | -20.3% (active)
14 | C=C(C)[C@@H]1CC[C@]2(C(=O)NCCNCCN)CC[C@]3(C)[C@H](CC[C@@H]4[C@@]5(C)C/C(=C/c6ccncc6)C(=O)C(C)(C)[C@@H]5CC[C@]43C)[C@@H]12 | 82.9%
15 | O=C(COc1ccc(-c2nc3ccccc3[nH]2)cc1)N=Nc1c(O)[nH]c2ccc(Cl)cc12 | 22.9%
16 | C/C(=N/O)c1ccc(F)cc1 | 77.7%
17 | COc1ccc(C2=Nc3c/c(=C\c4c(O)[nH]c5ccc(Cl)cc45)ccc3=N2)cc1 | 19.9%
18 | CCOC(=O)c1cnc2ccccc2c1Cl | 99.9%
19 | CCCc1cc(NC)nc(S(=O)(=O)CC)n1 | 107%
20 | COc1ccc(/C=C2\C(=O)N=C3N2NC(c2cc(Br)ccc2O)C=C(C)N3c2ccccc2)cc1 (stereo unspecified) | 97.4%
21 | O=S(=O)(NCCNc1nccc(-c2c(-c3cccc(F)c3)nc3occn23)n1)c1ccc(Br)cc1 | 82.5%
22 | CCn1cc(C(=O)N/N=C/c2cccs2)c(=O)c2cc(F)c(N3CCNC(C)C3)c(F)c21 (stereo unspecified) | 75.1%
23 | Cn1c(=O)c2[nH]c(N/N=C/c3ccccc3Br)nc2n(C)c1=O | 98.3%
24 | CCCCCCNC(=O)Oc1ccc(/C(=C(/C)Cc2ccc(OC)cc2)c2ccc(OCCCN(C)C)cc2)cc1 | -12.3% (active)
25 | O=C(OCc1ccc2cccc(O)c2n1)N1CCN(C(=O)c2cc3cc(F)ccc3[nH]2)CC1 | -16.9% (active)
26 | CC(=O)[C@@H]1CCC=C2CC[C@]3(C)[C@@H](CC[C@@H]4[C@@]5(C)CCCNC(C)(C)[C@@H]5CC[C@]43C)[C@H]21 | -46.4% (active)
27 | O=c1oc2ccc([N+](=O)[O-])cc2cc1Br | 98.5%
28 | S=C(Nc1ccc(-c2nc(N3CCOCC3)c3cccn3n2)cc1)Nc1cccnc1 | 36.8%
29 | O=C1/C(=C/c2ccc(-c3ccc(Br)cc3)o2)SC(=S)N1CCc1ccc(O)cc1 | 33.6%
30 | CCOC(=O)CSc1ncnc2c1c(-c1ccccc1)c(-c1ccccc1)n2-c1ccc(C)cc1 | 67.4%
31 | CCNc1cc(-c2cccc(OC(F)(F)F)c2)nc2ccc(N3CCCC3)cc12 | 2.48% (active)
32 | CCCCNC(=O)Oc1ccc(/C(=C(/CC)Cc2ccccc2)c2ccc(OCCN3CCCCCC3)cc2)cc1 | 2.34% (active)
33 | COc1ccc(-c2nc3c(c(-c4ccccc4)nn3-c3ccccc3)c(-c3ccc(N4CCOCC4)cc3)c2C#N)cc1 | 94.4%
34 | COc1cc(-c2csc(NC(=O)c3cc(-n4cnc(C)c4)cc(C(F)(F)F)c3)n2)cc(OC)c1OC | 37.3%
35 | COc1cc(CNS(=O)(=O)c2ccc(C)cc2)ccc1OCc1cn(-c2ccc(Br)cc2)nn1 | 101%
36 | Nc1ncnc2c1N=C(c1ccc3c(c1)OCO3)CC(c1ccc([N+](=O)[O-])cc1)N2 (stereo unspecified) | 99.3%
